HepG2 viability – HepG2 cytotoxicity, counter-screen for TGF-b inhibitors. Potency, µM (doses to about 46.1 µM), for the others: at the top dose activity change, negative = cytotoxicity, actives largely listed as cytotoxic. HepG2 CAGA-GFP viability, ATP luminescence, 18 h. AID 588856. actives 0.76% (n = 410,000)
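HepG2 CAGA-GFP cells (1000/well, DMEM with 1% FBS) received compound, then TGF-beta at 500 pg/mL final, and were incubated 18 hours at 37 degrees C. Viability was read by CellTiter-Glo luminescence. Media-only wells were set as complete cell-killing and DMSO as no toxicity.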
TGFb inhibitor – blocks TGF-b signaling | AID 588855 | HepG2 CAGA-GFP TGF-b/SMAD3 reporter, GFP fluorescence, 18 h; TGF-beta stimulated, 500 pg/mL final | Potency, µM (series often up to 46.1 µM), for the others: at the top dose activity, negative = inhibition, most hits filed as inhibitors | actives 1.2% (n = 410,000); also: % is scaled to controls: 0 for no effect and ±100 for the full control effect; nearly all actives have a fitted effect of over 65% in size
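Smad-responsive CAGA-GFP expression was quantified in HEPG2 cells exposed to compounds and 500 pg/mL final TGF-beta for 18 h at 37 degrees C; unstimulated wells defined full inhibition.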
DT40 TDP1 no CPT – qHTS for Inhibitors of human tyrosyl-DNA phosphodiesterase 1 (TDP1): qHTS in cells in absence of CPT. DT40 Tdp1-/- hTDP1 cells, no CPT, ATP luminescence, 48 h. Potency, µM (highest dose often 46.2 µM), for inactives: top-dose activity change, negative = growth inhibition, hits mostly inhibitors. actives 15% (n = 420,000); also: % is scaled to controls: 0 for no effect and ±100 for the full control effect; nearly all actives have a fitted effect of over 55% in size
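Readout: luminescence from CellTiter-Glo after 30 min in the dark at RT. Cells: DT40 Tdp1-/- with stable hTDP1, 400/well. Exposure: compounds alone, ≥48 hr, 37 °C.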
ATXN2 expr inh – reduces ATXN2 reporter expression in HEK-293 cells; actives 0.72% (n = 360,000); Potency, µM (top dose mostly 57 µM), inactives show top-dose activity change, negative = inhibition, usual class: inhibitors; HEK-293 ATXN2-luciferase reporter, luminescence, 24 h; AID 1745845; also: % is scaled to controls: 0 for no effect and ±100 for the full control effect; nearly all actives have a fitted effect of over 55% in size
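qHTS (up to 57 uM final) was run with 24 h compound exposure of reporter cells at 37 °C. Each well was multiplexed: SteadyGlo luminescence measured ATXN2-luciferase expression after a fluorogenic Gly-Phe-AFC viability readout (25 uM final).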
ATXN viability – viability counter-screen for ATXN expression inhibitors; AID 651635; Potency, µM (series often up to 56.7 µM), most hits filed as cytotoxic; S2 cells (HEK-293 line with an ATXN2-luciferase reporter) viability, CellTiter-Fluor protease fluorescence, 24 h; actives 0.49% (n = 400,000); also: nearly all actives have a fitted effect of over 40% in size
DT40 TDP1 CPT – DT40-hTDP1 cell growth loss with CPT; chicken DT40 Tdp1-/-;hTDP1 cells + 20 nM CPT, ATP luminescence, 48 h; Potency, µM (doses to about 46.2 µM), for the others: top-dose activity change, negative = growth inhibition, most hits filed as inhibitors; AID 686979; actives 12% (n = 420,000); also: % is scaled to controls: 0 for no effect and ±100 for the full control effect; nearly all actives have a fitted effect of over 55% in size
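Chicken DT40 Tdp1-/- cells stably complemented with human TDP1 were seeded at 400 cells/well in medium containing 20 nM camptothecin, exposed to pin-transferred compounds, and grown at 37 °C for at least 48 hr. Viability was read as ATP luminescence.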
The depositor's hits bear a star; i = inactive; ? = inconclusive; · = no result given; ! = not active in a repeat; [ ] = another dose, or the depositor's remark. Rows were chosen to be rich in hits. Some 17% of all compounds tested hit in one or more screens of this group. Calls follow the shape of the dose curve; as a rule, active = well fitted curve in the direction sought with a large enough effect; inconclusive = small, poorly fitted or top-dose-only effect, or another doubt; inactive = no such curve, though single readings can be large; an effect the other way counts as inactive or inconclusive. Potency is read from the fitted curve at half-maximal effect.

SMILES	HepG2 viability	TGFb inhibitor	DT40 TDP1 no CPT	ATXN2 expr inh	ATXN viability	DT40 TDP1 CPT
CCOC(=O)[C@]12CCCC=C1N(Cc1ccc3c(c1)OCO3)C(=O)[C@H](CC(=O)N1CCCCC1)C2	·	·	15µM*	-1%	?	13µM*
CCN=c1scc(C)n1/N=C/c1ccc(O)c(O)c1O	-15%	-23%	7.3µM*	-12%	?	15µM*
Cc1cccc(CSc2ncc(Cl)c(C(=O)Nc3nnc(C)s3)n2)c1	-15%	-15%	-14%	11%	i	-15%
COC(=O)[C@@]12CCCCN1[C@H](c1ccc(-c3ccc(OC)cc3)c(OC)c1)[C@@H]1C(=O)N(C)C(=O)[C@@H]12	-24%	-12%	?	-3%	i	21µM*
Cc1ccc(C(=O)Nc2ncc([N+](=O)[O-])s2)cc1	-70%	?	18µM*	2.8µM*	?	23µM*
COC(=O)CCC[C@H]1CC2(C[C@H](CCCO[Si](C)(C)C(C)(C)C)N1C(=O)OC(C)(C)C)OCCO2	-19%	-2%	18µM*	-3%	i	?
CN1CCN(c2nc3ccccc3nc2C(C#N)C(=O)OC2CCCCC2)CC1 (stereo not given)	-41%	?	?	-25%	i	29µM*
COc1cccc(Nc2nc(-c3ccccc3)nc3ccccc23)c1	-68%	?	?	-19%	i	23µM*
COc1cccc2cc(C(=O)Nc3ccccc3C(=O)N3CCOCC3)oc12	-4%	4%	?	4%	i	3%
COc1ccc(-n2nc(C(=O)NCC(=O)N3CCN(c4ccccc4)CC3)c3ccccc3c2=O)c(OC)c1	-2%	-5%	?	40%	i	?
COc1cccc(Oc2nc(-c3ccncc3)nc3ccccc23)c1	-3%	0%	?	-22%	i	15µM*
COc1ccc(C(=O)CCS(=O)(=O)c2ccc(C)cc2)cc1	7.1µM*	?	2.3µM*	6%	i	2.6µM*
CCCC1(c2ccccc2)NC(=O)N(CCN2C(=O)c3ccccc3C2=O)C1=O (stereo not given)	0%	-21%	-6%	-6%	i	-4%
Cc1ccc(Cl)cc1N1CCN(CCNC(=O)Nc2ccc(Cl)cc2)CC1	-43%	-26%	?	-24%	i	12µM*
CCOC(=O)c1c(NC(=O)c2ccc(S(=O)(=O)N3CCC(C)CC3)cc2)sc2c1CCN(C)C2	-74%	46%	3.7µM*	·	·	3.7µM*
CCOC(=O)C1=CCN(S(=O)(=O)c2ccc(C)cc2)C1c1ccc(Cl)c(Cl)c1 (stereo not given)	-21%	?	?	0%	?	?
COc1ccc2c(c1)C1(Nc3ccccc3-c3nc4ccccc4n31)C(=O)N2C (stereo not given)	4%	13%	21µM*	0%	i	?
Cc1ccccc1CN(C)CC(=O)NC(C)CCc1ccccc1 (stereo not given)	-25%	-23%	16µM*	-5%	i	?
O=C1CCc2cc(S(=O)(=O)N3CCCCC3)cc3c2N1CCC3	0%	0%	-9%	10%	i	16%
COc1ccc(N2CC(C(=O)OC(C)C(=O)c3ccccc3)CC2=O)cc1 (stereo not given)	-1%	-13%	11%	12%[11.3 µM]	i	5%
COc1cc(F)ccc1-c1csc(C(O)c2ccc(F)c(F)c2)n1 (stereo not given)	-43%	?	13µM*	-19%	?	?
COc1ccc(NC(=O)C2CC(=O)OC23CCCCC3)cc1 (stereo not given)	-4%	0%	-21%	-4%	i	-21%
CN(C)CCCN(C(=O)c1ccc(C(=O)c2ccccc2)cc1)c1nc2cc3c(cc2s1)OCCO3	-89%	14µM*	-20%	-20%	i	-30%
CCn1c(/C(C#N)=C/c2ccccc2Cl)nc2ccccc21	-60%	?	26µM*	10%	i	?
O=c1oc2c(F)cc(F)cc2cc1S(=O)(=O)c1ccc(F)cc1	-4%	·	-18%	·	·	-17%
SMILES	HepG2 viability	TGFb inhibitor	DT40 TDP1 no CPT	ATXN2 expr inh	ATXN viability	DT40 TDP1 CPT
CCN(CCCNC(=O)CN1N=C(c2ccc(OC)cc2)CCC1=O)c1cccc(C)c1	-27%	?	18µM*	·	·	?
Cc1ccccc1CN1[C@@H]2c3ccccc3C[C@@H]2OCCS1(=O)=O	4%	7%	16µM*	11%	i	?
CCCn1nnnc1NCc1ccccc1Cl	-2%	11%	-1%	·	i	-2%
COc1cccc(-c2cc3c(c4c2ccn4C)C2CCC3C2)c1 (stereo not given)	1%	-14%	?	-4%	i	?
CC(C)CC(=O)N1CC=CC[C@@H](c2ccc(Cl)cc2)N(Cc2ccc(Cl)cc2)C(=O)[C@@H]1Cc1ccccc1	-38%	?	13µM*	-18%	?	15µM*
CC(=O)Nc1cccn(Cc2c(Cl)cccc2Cl)c1=O	1%	1%	-4%	2%	i	8%
CCOC(=O)CSc1nc2nc(Cl)c(Cl)nc2[nH]1	-22%	-1%	?	·	i	?
CCSc1ncc(Cl)c(C(=O)Nc2ccc(S(=O)(=O)N(C)c3ccccc3)cc2)n1	-5%	-29%	12µM*	-4%	i	12µM*
CCOC(=O)C1(Cc2cccc(Cl)c2)CCCN(C(=O)c2cc(C)n(C)n2)C1 (stereo not given)	4%	-20%	?	-18%	i	?
Cc1cn2c(=O)cc(COC(=O)c3cccc(NC(=O)C(C)Oc4ccccc4)c3)nc2s1 (stereo not given)	-12%	5%	-20%	·	·	-7%
CN1CCN(CCCNC(=S)Nc2ccc(F)c(Cl)c2)CC1	-1%	3%	1%	-13%	?	0%
Cc1ccccc1C(C(=O)NC1CCCC1)N(C(=O)Cn1cnc2ccccc21)c1cccc(F)c1 (stereo not given)	·	·	·	-6%	·	·
O=C1[C@H](Cc2ccccc2)NCCCC[C@@H](c2ccco2)N1Cc1ccccc1	-21%	25%	13µM*!	-3%	i	?
COC(=O)C1(NC(=O)NC23CC4CC(CC(C4)C2)C3)CCCCC1	-13%	-5%	-2%	·	i	4%
CCCS(=O)(=O)NCc1c(C)ncc2c1CCN(C(=O)c1cccc(C(F)(F)F)c1)C2	·	·	-9%	·	i	4%[9.04 µM]

Screening results: PubChem BioAssay, National Center for Advancing Translational Sciences (NCATS)
